Results reported in PubChem BioAssay (Tox21).
“And” between values parts separate entries of the source, which are not always exact repeats. Identical values can stand only once. Results filed as inconclusive are left out. Where a call stands in place of a potency, no number is given. The source holds several records for some structures; these can differ, active in one and inactive in another. The source made the active and inactive calls. Calls follow the shape of the dose curve; as a rule, active = well fitted cell-killing curve with a large enough effect in the repeat runs; inconclusive = weak or mixed curves, or effect the other way; inactive = flat fitted curve, though single readings scatter.

Assay: qHTS RealTime-Glo MT Cell Viability Assay in HEK293 cells - 24 hour (AID 1224886); also: nearly all actives have a fitted effect of over 50% in size
Settings: RealTime-Glo luminescence; series mostly up to 76.8 µM
Excerpt: National Center for Advancing Translational Sciences [NCATS]
NIH Chemical Genomics Center [NCGC]
U.S. Environmental Protection Agency [EPA]
National Institutes of Environmental Health Sciences [NIEHS]
National Toxicology Program [NTP]
U.S. Food and Drug Administration [FDA]
Measure of cell viability is critical in the cell-base assay. Analysis of cell viability is necessary for the characterization of cell responses to cytotoxic drugs and environmental stress. A RealTime-Glo MT Cell Viability Assay to monitor cell viability in real time of continues cell culture during 40 hours of compound treatment was used to screen Tox21 10K library compounds in Hek293 cells. The RealTime-Glo MT Cell Viability Assay is a nonlytic, homogeneous, bioluminescent method to measure cell viability in real time using a simple, plate-based method. The assay involves adding NanoLuc luciferase and a cell-permeant prosubstrate to cells in culture. Viable cells reduce the proprietary prosubstrate to generate a substrate for NanoLuc luciferase. This substrate diffuses from cells into the surrounding culture medium, where it is rapidly used by the NanoLuc Enzyme to produce a luminescent signal. The signal correlates with the number of viable cells, making the assay well suited for cytotoxicity studies.
Tox21 Assay Protocol Summary:
The mixture of Hek293 cell suspension and reagents were dispensed at 600cells/6 ul/well in 1536-well tissue culture treated black solid bottom plates using a Multidrop dispenser. After the assay plates were incubated at a 37 C/5% CO2 incubator for 5 hours, 23 nL of compounds dissolved in DMSO, positive and negative controls was transferred to the assay plate by a pintool work station. The plates were incubated at 37 C for 40 hours. The luminescence intensity were measured at 0h, 8h, 16h, 24h, 32h and 40h time points using ViewLux plate reader during compound treatment.
Potency is read from the fitted curve at half-maximal effect.

Row | Structure (SMILES) | Potency
1 | CN(C)[C@@H]1C(=O)C(C(N)=O)=C(O)[C@@]2(O)C(=O)C3=C(O)c4c(O)cccc4[C@@](C)(O)[C@H]3[C@H](O)[C@@H]12 | inactive
2 | CCCCCC[n+]1ccccc1 | inactive
3 | O=C(O)COc1ccc(Cl)cc1Cl | inactive
4 | Nc1ccc(Cl)cc1 | inactive
5 | COP(=O)(OC)C(O)C(Cl)(Cl)Cl (stereo not given) | inactive
6 | CCCCCCCCn1cc[n+](C)c1 | 3.86 µM (active) and 4.41 µM (active)
7 | O=c1[nH]c(=O)n(Cl)c(=O)n1Cl | inactive
8 | Cc1cc(Cl)ccc1OCC(=O)O | inactive
9 | O=P1(N(CCCl)CCCl)NCCCO1 (stereo not given) | inactive
10 | O=C(O)C(Cl)(Cl)Cl | inactive
11 | COc1ccc(N)cc1 | inactive
12 | CCCCCCn1cc[n+](C)c1 | 22.2 µM (active) and 14 µM (active) and 17.7 µM (active)
13 | N#CS | inactive
14 | O=[N+]([O-])O | inactive
15 | O=C(O)C(Cl)Cl | inactive
16 | CCCn1cc[n+](C)c1 | inactive
17 | CCC[N+]1(C)CCCCC1 | inactive
18 | CC(Cl)(Cl)C(=O)O | inactive
19 | CCCCCCCCCCCCOS(=O)(=O)O | inactive
20 | CCn1cc[n+](C)c1C | inactive

Row | Structure (SMILES) | Potency
21 | CCCC[n+]1ccc(C)cc1 | 43.4 µM (active) and inactive
22 | Nc1ccc(-c2ccc(N)cc2)cc1 | inactive
23 | C=CCOC(Cn1ccnc1)c1ccc(Cl)cc1Cl (stereo not given) | 24.6 µM (active)
24 | O=C(O)c1nc(Cl)ccc1Cl | inactive
25 | OCCOc1ccccc1 | inactive
26 | O=S(=O)(O)O | inactive
27 | O=C(O)c1ccccc1O | inactive
28 | CNC | inactive
29 | Nc1ccc(-c2ccc(N)c(Cl)c2)cc1Cl | 15.6 µM (active) and 24.5 µM (active)
30 | COc1ccccc1N | inactive
31 | O=C(O)CC(O)(CC(=O)O)C(=O)O | inactive
32 | CC[n+]1ccccc1 | inactive
33 | C[C@]12CCC(=O)C=C1CC[C@@H]1[C@@H]2CC[C@]2(C)C(=O)CC[C@@H]12 | 27.1 µM (active) and inactive
34 | Oc1ccccc1-c1ccccc1 | inactive
35 | CCOP(=S)(OCC)Oc1ccc2c(C)c(Cl)c(=O)oc2c1 | 14 µM (active) and 43.6 µM (active) and inactive
36 | CCCCn1cc[n+](C)c1 | inactive
37 | CCCCCCCCCCCC(=O)O | inactive
38 | Cc1cc(Cl)ccc1N | inactive
39 | CCCC[n+]1ccccc1C | inactive
40 | CC[N+]1(C)CCCC1 | inactive and 24.6 µM (active)
